Results as given in PubChem BioAssay AID1626 (SRMLSC, 2009).
Hit rate of the full screen: of about 220,000 compounds, about 2,000 (0.91%) were called active. Roughly 2% stayed inconclusive and do not appear here. Cut-off read from the data, not from the text of the source: inconclusive = inhibition above about 80% without an active follow-up result; inactive = below that; test concentration not stated here. Only a sample is shown. Results with a measured potency or affinity are listed apart.

Assay: M. tuberculosis H37Rv growth inhibitors, H37Rv strain (AID 1626);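 note: bacteria incubated seven days before Alamar blue readout; 0% = bacteria only wells and 100% = bacteria with antibiotic wells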
Conditions: active compounds read high, concentration not given here

SMILES	inhibition
Fc1ccc(CSc2nncn2NCc2ccccc2)cc1	-8.84% (inactive)
O=C(Nc1cccc(NC(=O)c2cccs2)c1)c1ccc2c(c1)OCCO2	4% (inactive)
O=C(NNC1=NCCC1)c1cccc(S(=O)(=O)N2CCCC2)c1	-1.54% (inactive)
Cc1cccc(N=Cc2c(O)cc(C)oc2=O)c1	2.51% (inactive)
Cc1cc(C)cc(Oc2ccc(N)cc2)c1	-4.94% (inactive)
Nc1ccc(Br)cc1C(=O)O	-3.82% (inactive)
Nc1ccc(Oc2cccc(Oc3ccc(N)cc3)c2)cc1	0.76% (inactive)
Brc1ccc2ncc(Br)cc2c1	9.05% (inactive)
CCOC(=O)N1CCN(S(=O)(=O)c2ccc3c(c2)CCN3C(=O)CC)CC1	-14.9% (inactive)
CCc1ccccc1NC(=O)c1ccc(Cn2cc([N+](=O)[O-])cn2)cc1	2.06% (inactive)
CC(C)Cc1nnc(NS(=O)(=O)Cc2ccccc2)s1	3.7% (inactive)
COc1ccc(CN(C)C(=O)CCl)cc1	17.4% (inactive)
CN(Cc1ccc(Cl)cc1)C(=O)CCl	63% (inactive)
CCOC(=O)c1ccc(-n2c(CN3CCOCC3)nc3ccc([N+](=O)[O-])cc3c2=O)cc1	69.4% (inactive)
CCOC(=O)c1ccc(-n2c(CN3CCN(CC)CC3)nc3ccc([N+](=O)[O-])cc3c2=O)cc1	64.1% (inactive)
CC(C)Sc1nnc([C@@H](N)Cc2ccccc2)o1	-1.26% (inactive)
Cc1ccc(-c2nn(-c3cccc(F)c3)cc2CNCCc2ccncc2)o1	8.28% (inactive)
Cc1ccc(-c2nn(-c3cccc(F)c3)cc2CNCc2cccnc2)o1	12.8% (inactive)
C=CCNC(=O)c1onc(CSc2cc(C)cc(C)c2)c1C(=O)NCC=C	4.46% (inactive)
O=c1c2cn[nH]c2[nH]c(=S)n1-c1cccc2ccccc12	8.18% (inactive)
COc1ccccc1OCC#CCN1CCCCCC1	4.4% (inactive)
Cc1ccc(NC2=NCC(Cc3ccc(Br)cc3)S2)cc1 (configuration not stated)	44.8% (inactive)
COc1ccc(NC2=NCC(C)S2)cc1 (configuration not stated)	5.03% (inactive)

SMILES	inhibition
CC1=C(C#N)C(NC(=O)C(C)(C)C)(C(F)(F)F)C(=O)N1 (configuration not stated)	-1.62% (inactive)
CCOC(=O)CN(Cc1sccc1C)C(=O)Nc1ccc(OCC)cc1	3.69% (inactive)
CSc1ccc(/C=C(/Sc2nnc(-c3ccccc3)o2)C(=O)O)cc1	-6.84% (inactive)
CCOC(=O)c1cccc(NC(=O)/C=C/c2ccc([N+](=O)[O-])cc2)c1	22.2% (inactive)
CCCCCC/C(=N/O)c1ccccn1	-3.95% (inactive)
CCCCCC(=O)N/N=C(\C)c1ccccn1	1.4% (inactive)
COc1ccc(Cl)cc1-c1n[nH]c(=S)n1C1CCCCC1	0.84% (inactive)
CC(=O)c1cccc(CN2CCC(CO)(CCCc3ccccc3)CC2)c1	3.9% (inactive)
Cc1ccccc1-c1ncc(CN2CCC(CO)(CCCc3ccccc3)CC2)cn1	69.6% (inactive)
N#C/C(=C(/O)c1cccs1)c1nnc2n1CCCCC2	-5.04% (inactive)
Cc1ccc(S(=O)(=O)N2CCCC(C(=O)N(Cc3cccs3)C3CC3)C2)cc1 (configuration not stated)	-4.95% (inactive)
CSCCC(NC(=O)c1ccc(C(C)(C)C)cc1)C(=O)O (configuration not stated)	0.53% (inactive)
O=C(COc1ccc(OCc2ccccc2)cc1)NN=C1CCCC1	7.98% (inactive)
COc1ccc(OC)c2c1C(=O)c1ccccc1C2=O	6.76% (inactive)
Nc1ccc(O)c2c1C(=O)c1ccccc1C2=O	0.25% (inactive)
Clc1cc(Cl)cc(Nc2ncn[nH]2)c1	5.96% (inactive)
Clc1ccc(Nc2ncn[nH]2)cc1	77.2% (inactive)
CCCOc1ccc2c(C)c(CC(=O)OC)c(=O)oc2c1	-2.3% (inactive)
Cc1ccc(SCC(=O)NC(=O)NC(C)C)c(C)c1	11.6% (inactive)
O=C(Nc1nnc(C2CC2)s1)c1cc(-c2ccccc2)nn1-c1ccccc1	43.6% (inactive)
COc1ccc(NC(=S)N(Cc2ccc(Cl)cc2)Cc2ccc(C(=O)O)cc2)cc1Cl	61% (inactive)
O=C(Oc1ccc2ccccc2c1)c1ccco1	53.4% (inactive)
CC1=CC(C)(C)Nc2ccc(OC(=O)CN3C(=O)c4ccccc4C3=O)cc21	-11.5% (inactive)

SMILES	inhibition
CC1=CC(C)(C)Nc2ccc(OC(=O)c3cccnc3)cc21	-2% (inactive)
CC1CC(C)(C)NCc2ccccc21 (configuration not stated)	-9.91% (inactive)
COC(=O)c1ccc(OC(=O)c2ccco2)cc1	-4.94% (inactive)
CC1CC(C)(C)NC(C)c2ccccc21 (configuration not stated)	-2.84% (inactive)
NS(=O)(=O)c1ccc(NC(=O)c2c(Cl)cccc2Cl)cc1	2.71% (inactive)
O=C1CC(c2cccc(F)c2)c2c(c3ccccc3[nH]c2=O)O1 (configuration not stated)	1.98% (inactive)
Cc1ccccc1-n1c(C)nc2ccccc2c1=O	2.88% (inactive)
O=c1c2ccccc2nc(-c2ccccc2)n1-c1ccccc1	2.18% (inactive)
Cc1ccc(NC(C)c2cc(Cl)ccc2O)cc1 (configuration not stated)	-1.72% (inactive)
CC(Nc1ccc(Cl)cc1)c1cc(Cl)ccc1O (configuration not stated)	-8.64% (inactive)
CSc1nc(N(C)NC(=O)c2ccc(F)cc2)c2ccccc2n1	-5.17% (inactive)
CSc1nc(N(C)NC(=O)c2ccccc2)c2ccccc2n1	-4.21% (inactive)
O=C(NCc1ccccc1)[C@]1(C(F)(F)F)C[C@H](CCc2ccccc2)CCCO1	-10.1% (inactive)
Nc1nn(-c2cccc(F)n2)cc1-c1ccccc1	-5.22% (inactive)
O=C(COc1ccc(Cl)cc1)Nc1ccccc1N1CCOCC1	-1.58% (inactive)
CCCCNC(=O)COC(=O)c1ccc(Cl)c(S(N)(=O)=O)c1	-0.33% (inactive)
CC(C)NC(=O)COC(=O)c1cc(Br)ccc1Cl	4% (inactive)
CCCNC(=O)COC(=O)c1cc(SC)ccc1Cl	7.67% (inactive)
CC(C)(C)NC(=O)COC(=O)c1cc(F)c(F)cc1Cl	38.6% (inactive)
CNC(=O)COC(=O)c1cc(F)c(F)cc1Cl	4.23% (inactive)
CCCCNC(=O)COC(=O)c1ccc(F)cc1Cl	10.1% (inactive)
